Only some compounds are listed: those with a hit (about 3.6% of all), similar ones and a draw of the others.
GALK inhibitor = inhibitors of human galactokinase (GALK). AID 1347072. Potency, µM (series often up to 57.5 µM), without a hit: at the top dose activity, negative = inhibition, hits mostly inhibitors. recombinant GALK, Kinase-Glo ATP luminescence, 1 h. 44,000 tested, under 10 active. P51570;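 note: plate controls were full GALK reaction for no effect and reaction lacking GALK for full effect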
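Reactions with and without enzyme served as controls. GALK at 5 nM phosphorylates 100 uM galactose using 35 uM ATP (HEPES pH 8.0, Mg2+) for 1 h at RT, with luminescence read 10 min after adding Kinase-Glo Plus.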
B2AR arrestin ag = beta-arrestin recruitment by human beta2-adrenergic receptor ligands | P07550 | HTLA Tango cells, beta-arrestin recruitment, luciferase luminescence, 18 h | Potency, µM (top dose mostly 46.1 µM), most hits filed as activators | 44,000 tested, under 10 active | AID 1347077;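 note: potency is the fitted concentration of half-maximal effect; 0% = DMSO and full agonism = EC100 isoproterenol or metaproterenol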
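Tango cell line, 1% FBS DMEM; cpd titration up to 46 microM; 18 hr, 37 degrees C, 5% CO2. Luciferin/ATP substrate mix added, 15 min RT, luminescence. %Activity, CRC fitting, curve-class categorization.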
GALC G270D act = enhancers of human galactocerebrosidase G270D mutant activity in cells; 145M-Twi-hGALC-G270D cells (Twitcher mouse brain line with human GALC G270D), HMU-beta-Gal fluorescence, 48 h; 0.1% of 45,000 active; Potency, µM (titrated, usually from 57.5 µM), hits mostly activators; P54803; note: potency is the fitted concentration of half-maximal effect; 0% is about no effect; nearly all actives have a fitted effect of over 65% in size
Target sequence (P54803 whole entry G286D): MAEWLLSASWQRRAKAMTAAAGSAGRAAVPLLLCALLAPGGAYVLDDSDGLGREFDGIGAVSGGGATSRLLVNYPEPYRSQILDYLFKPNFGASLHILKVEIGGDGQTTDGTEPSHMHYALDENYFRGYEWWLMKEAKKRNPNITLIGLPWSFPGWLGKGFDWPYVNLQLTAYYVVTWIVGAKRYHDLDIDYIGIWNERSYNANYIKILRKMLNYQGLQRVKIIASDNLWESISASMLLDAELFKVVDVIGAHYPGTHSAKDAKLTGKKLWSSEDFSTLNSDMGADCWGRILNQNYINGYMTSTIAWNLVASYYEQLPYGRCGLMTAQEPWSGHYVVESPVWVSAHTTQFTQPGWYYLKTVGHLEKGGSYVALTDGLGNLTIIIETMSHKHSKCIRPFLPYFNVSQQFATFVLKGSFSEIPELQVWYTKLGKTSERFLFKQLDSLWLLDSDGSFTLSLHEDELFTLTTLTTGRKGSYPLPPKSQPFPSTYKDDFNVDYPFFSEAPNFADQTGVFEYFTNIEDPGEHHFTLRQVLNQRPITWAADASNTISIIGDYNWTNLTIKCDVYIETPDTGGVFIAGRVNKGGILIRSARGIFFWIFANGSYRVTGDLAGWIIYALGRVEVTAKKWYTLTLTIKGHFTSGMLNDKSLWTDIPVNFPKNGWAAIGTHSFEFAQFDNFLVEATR
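Fluorescence readout: HMU-β-gal cleavage by mutant GALC (0.1 mM final, citrate/phosphate pH 5.2 with 1 mg/mL taurocholate), stopped with carbonate/bicarbonate plus Triton X-100. Cells: murine Twitcher 145M-Twi expressing human G270D GALC; qHTS for activators.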
DRV1 agonist = activates human resolvin D1 receptor GPR32 | O75388 | CHO-K1 GPR32 beta-arrestin PathHunter luminescence, 90 min; zero percent set by DMSO-only wells | activation, % at 76.9 µM | 2.5% of 48,000 active;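 active = activation of at least 60% and not above a set upper limit, about 1 call in 100 departs from these limits; inconclusive = activation of 40% to 60%, or above that upper limit; inactive = activation under 40%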; note: 0% is about no effect
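PathHunter enzyme-fragment complementation, CHO-K1 GPR32 stable line; 2,500 cells/well, overnight attach; cpd 90 min 37 °C 5% CO2; detection reagent 1 h RT; chemiluminescence. DMSO = EC0.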
NTMT1 inhibitor = NTMT1 methyltransferase inhibition. NTMT1 MTase-Glo SAH luminescence, purified enzyme. Q9BV86. Potency, µM (titrated, usually from 114 µM), inactives show at the top dose activity change, negative = inhibition, hits mostly inhibitors. 2.5% of 59,000 active. AID 1645870;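 note: potency is the fitted concentration of half-maximal effect; plate controls were DMSO vehicle for no effect and no enzyme for full effect; nearly all actives have a fitted effect of over 65% in size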
* = called active by the depositor; i = inactive; ? = inconclusive; . = no result given; ! = repeats disagree; [ ] = dose if it differs, or a comment. Unless noted, calls come from the whole dose curve; as a rule, active = well fitted curve in the direction sought with a large enough effect; inconclusive = small, poorly fitted or top-dose-only effect, or another doubt; inactive = no such curve, though single readings can be large; an effect the other way counts as inactive or inconclusive.

SMILES	GALK inhibitor	B2AR arrestin ag	GALC G270D act	DRV1 agonist	NTMT1 inhibitor
CN(C)c1ccc(C2N=C(Nc3nc4ccccc4o3)NC3=C2C(=O)CCC3)cc1 (stereo not given)	.	.	.	.	3.3%[57.5 µM]
c1ccc2c(c1)ncc1nncn12	0.2%	i	i	-0.4	-4.1%
Cc1cccc2sc(N3CCN(C(=O)c4ccco4)CC3)nc12	4.0%	i	i	8.6	3.3%
O=C(Cc1ccc(Cl)cc1)NCCc1csc2nc(-c3ccccc3F)nn12	0.0%	i	i	120.9*	10.6%
O=[N+]([O-])c1cccc(CSc2nc3ncc(Br)cc3[nH]2)c1	.	.	.	.	-0.1%[57.5 µM]
COC(=N)c1nc2ccc3ncnc(Nc4ccc(F)cc4Br)c3c2s1	.	.	.	.	9.6%
Cc1ccc(C(=O)CSc2nc(C)cc(C)c2C(=O)Nc2cccc(C)c2)cc1	1.1%	i	i	-25.8	50.1µM*
COc1ccc(OC)c(CNS(=O)(=O)c2ccc3[nH]c4c(c3c2)CCCCC4)c1	-3.9%	i	i	96.0*	?
CCCC12CN3CC(C)(CN(C1)C3c1cn(C)c3ccccc13)C2=O (stereo not given)	-2.9%	i	i	-0.2	-1.4%
COc1ccc(CCNC(=O)CCc2c(C)nc3cc(-c4cccc(F)c4)nn3c2C)cc1OC	8.1%	i	i	-5.6	89.1µM*
O=C(Nc1ccc(Cl)c(C(F)(F)F)c1)C1CCN(S(=O)(=O)c2cccc3nonc23)CC1	3.0%	i	i	79.0*	9.9%
CN(C)S(=O)(=O)N(CC(=O)NCCSc1ccc(Cl)cc1)c1ccccc1	0.0%	i	i	69.9*	-2.3%
CN(C)c1ccc(Nc2c3ccc(NC(=O)CCN4CCCC4)cc3nc3cc(NC(=O)CCN4CCCC4)ccc23)cc1	.	.	.	.	6.31µM*
COc1cc(OC)c(NC(=O)Nc2ccccc2OCc2cc(=O)n3cc(C)ccc3n2)cc1Cl	-0.3%	i	i	-12.9	-11.4%
Cc1ccc(-c2c(C)n3c4c(=O)n(C)c(=O)n(C)c4nc3n2CCCO)cc1	3.8%	i	i	60.3*	?
CCOc1ccc(NS(=O)(=O)c2ccc3[nH]c4c(c3c2)CCCC4)cc1	4.8%	i	i	48.6	?
NC(=O)CSc1nc2ccc(NC(=O)COc3ccccc3Cl)cc2s1	-1.2%	i	i	90.3*	?
NC(Cc1c[nH]c2ccccc12)C(=O)NC(CCC(=O)O)C(=O)O (stereo not given)	.	.	.	.	1.5%[57.5 µM]
O=C(NCc1ccco1)c1c[nH]c2ccc(S(=O)(=O)Nc3ccc(F)cc3F)cc2c1=O	0.2%	i	i	62.8*	-1.9%
O=C(NCCc1ccccc1)c1c[nH]c2ccc(S(=O)(=O)Nc3ccc(F)cc3F)cc2c1=O	-4.8%	i	i	100.0*	3.4%
CN1CCN(C2CCC(n3cc(-c4ccc(Oc5ccccc5)cc4)c4c(N)ncnc43)CC2)CC1 (stereo not given)	.	.	.	.	28.2µM*!
O=C(Cc1ccc(Cl)c(Cl)c1)Nc1ccc([S+](=O)([O-])Nc2nnc(-c3ccccn3)s2)cc1	.	.	.	.	79.4µM*
O=C1NC(=O)/C(=C\c2ccc3c(c2)OC(F)(F)O3)S1	.	.	.	.	-1.8%
CC(=O)c1ccc(NS(=O)(=O)c2ccc3c(c2)NC(=O)CCS3)cc1	-1.0%	i	i	-9.9	10.8%
O=C(O)c1ccc(O)c2ncc(N3CC(N4CCOCC4)C3)cc12	.	.	.	.	5.3%[57.5 µM]
SMILES	GALK inhibitor	B2AR arrestin ag	GALC G270D act	DRV1 agonist	NTMT1 inhibitor
O=C(Cn1nc(-c2cccnc2)ccc1=O)NCCc1ccccc1	.	.	.	.	9.0%
N#C/C(=C\c1ccc(-c2ccc(C(=O)O)cc2)o1)c1nc2ccccc2[nH]1	-1.9%	i	i	8.0	44.7µM*
CC(C)(C)NC(=O)c1cncn1C1CCN(c2ccc(-c3nnc(C(F)(F)F)o3)cn2)CC1	.	.	.	.	13.0%
CCCCCC(=O)Nc1ccc(NC(=O)c2cc3ccccc3o2)c(OC)c1	-2.7%	i	i	120.8*	5.3%
O=C(Nc1ccc(-n2cncn2)c(F)c1)Nc1nnc(-c2ccncc2)s1	.	.	.	.	0.0%[57.5 µM]
O=C(O)C(O)Cc1ccc(O)c(O)c1 (stereo not given)	.	.	.	.	89.1µM*!
O=c1c(O)c(-c2ccc(O)cc2O)oc2cc(O)cc(O)c12	.	.	.	-1.7	44.7µM*!
CCS(=O)(=O)c1ccccc1C(=O)N1CCN(c2nc3ccccc3s2)CC1	-2.2%	i	i	15.1	20.4%
CC(C)=CCC[C@](C)(O[C@@H]1O[C@H](CO[C@@H]2OC[C@@H](O)[C@H](O)[C@H]2O)[C@@H](O)[C@H](O)[C@H]1O)[C@H]1CC[C@]2(C)[C@@H]1[C@H](O)C[C@@H]1[C@@]3(C)CC[C@H](O[C@@H]4O[C@H](CO)[C@@H](O)[C@H](O)[C@H]4O)C(C)(C)[C@@H]3CC[C@]12C	.	.	.	.	-6.4%[29.8 µM]
Cc1c(F)cccc1NC(=O)Nc1ccc(Cl)c(S(=O)(=O)[C@H]2CCCNC2)c1O	.	.	.	.	11.7%
CC(=O)c1cccc(NC(=O)c2sc3nc4c(cc3c2N)CCCC4)c1	2.1%	i	i	?	?
Cc1cc(C)n2nc(SCC(=O)Nc3cccc(C(F)(F)F)c3)nc2n1	5.9%	i	i	61.5*	-12.1%
O=C(CSc1nc2cc3ccccc3cc2[nH]1)Nc1cccc(C(F)(F)F)c1	3.0%	i	i	93.9*	10.6%
Cc1cc(C)c(NS(=O)(=O)c2ccc3c(c2)NC(=O)CCS3)c(C)c1	0.8%	i	i	83.2*	-4.8%
O=C(CCNS(=O)(=O)c1ccc2c(c1)CCN2C(=O)C1CC1)N1CCN(c2ccccc2F)CC1	-3.2%	i	i	70.6*	17.5%
COc1ccc(-c2cn3nc(N4CCC(C(=O)Nc5cccc(OC)c5)CC4)sc3n2)cc1	1.4%	i	i	75.8*	-3.3%
COc1ccc(-c2nc3ccccc3c(=O)n2Cc2ccco2)cc1COc1c(C)cccc1C	.	.	.	.	12.7%
CC(C)c1ccc(NC(=O)C2CCN(S(=O)(=O)c3cccc4nonc34)CC2)cc1	3.6%	i	i	-15.0	1.2%
CCOc1ccc(NC(=O)c2ccc3c(c2)CCN3S(=O)(=O)CC)cc1	-13.1%	i	i	67.4*	14.0%
COc1ccc(Cn2c(CO)cnc2SCc2ccc(C)cc2)cc1	3.1%	i	i	-4.4	-6.8%
